Laboratory results as given in PubChem BioAssay (Tox21).
“And” between values parts separate entries of the source, which are not always exact repeats. Equal values may be shown once. Inconclusive results are not listed. A call without a number means that no potency is given here. A structure can be active in one record and inactive in another. The source made the active and inactive calls. Unless noted, the call rests on the fitted dose curve; in most records, active means well fitted curve in the direction sought with a large enough effect in the repeat runs; inconclusive means weak or mixed curves; inactive means no such curve, though single readings can be large; an effect the other way counts as inactive or inconclusive.

Key:
[1] = qHTS assay to identify small molecule antagonists of the thyroid receptor (TR) signaling pathway - cell viability counter screen (AID 743064); further: potency means the concentration at half of the fitted maximal effect; nearly all actives have a fitted effect of over 50% in size
How it was run: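 Same-well viability check: GH3.TRE-Luc cells stimulated with 1 nM T3 alongside test compound for 23.5 h, followed by CellTiter-Fluor fluorescence.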

[2] = qHTS assay to identify small molecule antagonists of the thyroid receptor (TR) signaling pathway (AID 743065); further: potency means the concentration at half of the fitted maximal effect; nearly all actives have a fitted effect of over 55% in size
How it was run: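 GH3.TRE-Luc rat pituitary cells (two TREs driving luciferase) were dosed with compound, then stimulated with 1 nM T3 (final) for 23.5 h at 37 C. ONE-Glo luminescence was the read-out, with CellTiter-Fluor fluorescence as the cytotoxicity counter-screen.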

[3] = test system: thyroid hormone receptor (rat, GH3 cells); experiment: qHTS assay to identify small molecule agonists of the thyroid receptor (TR) signaling pathway (AID 743066; calls by dose curve)
[4] = target: Estrogen receptor (Homo sapiens) (UniProt P03372); experiment: qHTS assay to identify small molecule antagonists of the estrogen receptor alpha (ER-alpha) signaling pathway (AID 743069; active means well fitted curve in the direction sought with a large enough effect in the signal ratio in the repeat runs, not every such curve was filed as active; the % refers to the signal ratio)
How it was run: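 HEK293 ER-alpha-UAS-bla GripTite cells, held overnight in 2% charcoal-stripped FBS, 5,000 cells/well, preincubated 4 h, then compound plus 17beta-estradiol for 18 h at 37C. Beta-lactamase read by LiveBLAzer B/G FRET substrate, 2 h at room temperature.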

[5] = qHTS assay to identify small molecule antagonists of the estrogen receptor alpha (ER-alpha) signaling pathway - cell viability counter screen (AID 743074; calls by dose curve;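 further: HEK293 cells carrying ER-alpha-UAS-bla reporter stimulated with 17beta-estradiol; nearly all actives have a fitted effect of over 45% in size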; further: potency means the concentration at half of the fitted maximal effect)
[6] = target: Estrogen receptor (Homo sapiens) (UniProt P03372); experiment: qHTS assay to identify small molecule agonists of the estrogen receptor alpha (ER-alpha) signaling pathway (AID 743075; calls by dose curve)
[7] = target: Estrogen receptor (Homo sapiens) (UniProt P03372); experiment: qHTS assay to identify small molecule agonists of the estrogen receptor alpha (ER-alpha) signaling pathway using the BG1 cell line (AID 743079); details: BG1Luc4E2 cells, ERE-luciferase agonist, 22 h; activation: at 70.3 µM (top of the series); further: nearly all actives have a fitted effect of over 20% in size
[8] = qHTS assay to identify small molecule antagonists of the estrogen receptor alpha (ER-alpha) signaling pathway using the BG1 cell line (AID 743080; calls by dose curve;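 further: BG1 cells stimulated with 17beta-estradiol alongside compound; nearly all actives have a fitted effect of over 25% in size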; further: potency means the concentration at half of the fitted maximal effect)
How it was run: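 After 5 days in phenol-red-free 10% charcoal-stripped FBS medium, BG1-Luc-4E2 cells were seeded, left 24 h at 37 C, co-treated with compounds and 17beta-estradiol for 21.5 h, then assayed for viability and luciferase.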

[9] = qHTS assay to identify small molecule antagonists of the estrogen receptor alpha (ER-alpha) signaling pathway using the BG1 cell line - cell viability counter screen (AID 743081);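 further: compound given together with 17beta-estradiol as the ER stimulus; nearly all actives have a fitted effect of over 45% in size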; further: potency means the concentration at half of the fitted maximal effect
[10] = target: Aromatase (Homo sapiens) (UniProt P11511); experiment: qHTS assay to identify aromatase inhibitors (AID 743083); further: nearly all actives have a fitted effect of over 55% in size; further: potency means the concentration at half of the fitted maximal effect
[11] = qHTS assay to identify aromatase inhibitors - cell viability counter screen (AID 743084);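 further: cells stimulated with testosterone during compound exposure; nearly all actives have a fitted effect of over 55% in size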; further: potency means the concentration at half of the fitted maximal effect
[12] = target: Aryl hydrocarbon receptor (Homo sapiens) (UniProt P35869); experiment: qHTS assay to identify small molecule that activate the aryl hydrocarbon receptor (AhR) signaling pathway (AID 743085); further: nearly all actives have a fitted effect of over 15% in size; further: potency means the concentration at half of the fitted maximal effect;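 on activation: HG2L7.5c1 human HepG2 liver cells with stably integrated DRE-driven firefly reporter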
How it was run: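 Reporter assay in engineered HepG2 line HG2L7.5c1, whose plasmid carries twenty dioxin responsive elements upstream of firefly luciferase. Treatment lasted 24 h at 37C; ONE-Glo luminescence gauged induction.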

[13] = qHTS assay to identify small molecule that activate the aryl hydrocarbon receptor (AhR) signaling pathway - cell viability counter screen (AID 743086); further: nearly all actives have a fitted effect of over 45% in size; further: potency means the concentration at half of the fitted maximal effect
How it was run: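 HepG2-AhR-luc (HG2L7.5c1) cells, 4000/well, treated 24 h at 37 C with compound; viability measured as CellTiter-Fluor fluorescence after 30 min in the same wells as the luciferase read.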

[14] = target: Nuclear receptor subfamily 1 group I member 2 (Rattus norvegicus) (UniProt Q9R1A7); experiment: Rat pregnane X receptor (rPXR) activation by small molecules, qHTS assay (AID 1346983); details: rPXR luciferase reporter cells, One-Glo luminescence, 24 h; max activation: stronger effect = higher value; further: nearly all actives have a fitted effect of over 20% in size
How it was run: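 Cell-based rPXR activation assay: rPXR cells, 2,000 per well, rested 5hr at 37 C, then exposed to compounds in DMSO for 24 hr at 37 C. Luciferase activity read by One-Glo luminescence after 30 min at room temperature.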

[15] = target: Nuclear receptor subfamily 1 group I member 2 (Homo sapiens) (UniProt O75469); experiment: CYP3A4 induction through human pregnane X receptor (PXR) by small molecules, qHTS assay (AID 1346984); further: nearly all actives have a fitted effect of over 40% in size; further: potency means the concentration at half of the fitted maximal effect
How it was run: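 DPX-2 reporter cells; 24h cpd, 37C; Luciferin-IPA 3uM final x3h; One-Glo 30 min RT; lumi read.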

[16] = target: Nuclear receptor subfamily 1 group I member 2 (Homo sapiens) (UniProt O75469); experiment: Human pregnane X receptor (PXR) activation by small molecules, qHTS assay (AID 1346985); further: nearly all actives have a fitted effect of over 40% in size; further: potency means the concentration at half of the fitted maximal effect
How it was run: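 DPX-2 cells (HepG2 co-transfected with a PXR response element and a CYP3A4-promoter luciferase construct) were seeded at 2,000 per well, rested 5 hr at 37C, then exposed to DMSO-dissolved compounds for 24 hr. Activation was read as luciferase luminescence.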

[17] = target: Peroxisome proliferator-activated receptor gamma (Homo sapiens) (UniProt P37231); experiment: qHTS assay to identify small molecule agonists of the peroxisome proliferator-activated receptor gamma (PPARg) signaling pathway (AID 743094; active means well fitted activation curve with a large enough effect in the signal ratio in the repeat runs, not every such curve was filed as active; the % refers to the signal ratio)
How it was run: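 Stably transfected HEK293H cells (GeneBLAzer PPARg UAS-bla) were incubated with test substances for 17 h at 37C after a 5 h pre-incubation; beta-lactamase activity was then detected by FRET substrate fluorescence.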

[18] = qHTS assay to identify small molecule phospholipidosis (PLD) inducers (AID 1259344; active means well fitted curve in the direction sought with a large enough effect; an effect the other way counts as inactive or inconclusive)
How it was run: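 HepG2 cells, 900/well, treated with compound plus LipidTOX Red for 24 h at 37 C; amiodarone positive and DMSO negative controls. Fixed with paraformaldehyde/Hoechst, then high-content imaging scored LipidTOX pit count and integrated intensity per well and per cell.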

Sequence of Peroxisome proliferator-activated receptor gamma (Homo sapiens) (P37231 whole entry, looked up): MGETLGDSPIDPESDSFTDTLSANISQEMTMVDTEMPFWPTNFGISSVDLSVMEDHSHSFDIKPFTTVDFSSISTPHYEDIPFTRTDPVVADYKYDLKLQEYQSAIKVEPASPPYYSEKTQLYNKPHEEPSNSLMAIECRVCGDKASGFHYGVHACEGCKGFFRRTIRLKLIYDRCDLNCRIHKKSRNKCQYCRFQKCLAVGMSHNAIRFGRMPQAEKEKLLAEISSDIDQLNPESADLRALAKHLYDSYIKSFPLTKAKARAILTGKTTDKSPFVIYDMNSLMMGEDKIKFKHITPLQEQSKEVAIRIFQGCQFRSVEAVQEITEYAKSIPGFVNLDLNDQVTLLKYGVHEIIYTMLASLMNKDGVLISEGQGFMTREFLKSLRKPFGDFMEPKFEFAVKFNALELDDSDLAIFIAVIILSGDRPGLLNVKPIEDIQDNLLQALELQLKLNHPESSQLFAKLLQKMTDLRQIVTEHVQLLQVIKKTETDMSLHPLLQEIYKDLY
Sequence of Nuclear receptor subfamily 1 group I member 2 (Rattus norvegicus) (Q9R1A7 whole entry, looked up): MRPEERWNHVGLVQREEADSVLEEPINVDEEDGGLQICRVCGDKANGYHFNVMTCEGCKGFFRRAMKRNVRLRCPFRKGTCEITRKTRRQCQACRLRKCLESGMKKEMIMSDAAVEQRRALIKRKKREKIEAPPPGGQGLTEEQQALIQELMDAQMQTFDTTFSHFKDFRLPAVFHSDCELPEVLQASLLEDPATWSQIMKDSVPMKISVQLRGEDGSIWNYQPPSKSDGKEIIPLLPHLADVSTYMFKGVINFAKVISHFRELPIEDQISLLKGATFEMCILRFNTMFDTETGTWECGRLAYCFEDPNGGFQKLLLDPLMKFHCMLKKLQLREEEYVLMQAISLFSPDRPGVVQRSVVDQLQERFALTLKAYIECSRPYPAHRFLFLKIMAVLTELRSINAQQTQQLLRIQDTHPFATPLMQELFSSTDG
Sequence of Estrogen receptor (Homo sapiens) (P03372 whole entry, looked up): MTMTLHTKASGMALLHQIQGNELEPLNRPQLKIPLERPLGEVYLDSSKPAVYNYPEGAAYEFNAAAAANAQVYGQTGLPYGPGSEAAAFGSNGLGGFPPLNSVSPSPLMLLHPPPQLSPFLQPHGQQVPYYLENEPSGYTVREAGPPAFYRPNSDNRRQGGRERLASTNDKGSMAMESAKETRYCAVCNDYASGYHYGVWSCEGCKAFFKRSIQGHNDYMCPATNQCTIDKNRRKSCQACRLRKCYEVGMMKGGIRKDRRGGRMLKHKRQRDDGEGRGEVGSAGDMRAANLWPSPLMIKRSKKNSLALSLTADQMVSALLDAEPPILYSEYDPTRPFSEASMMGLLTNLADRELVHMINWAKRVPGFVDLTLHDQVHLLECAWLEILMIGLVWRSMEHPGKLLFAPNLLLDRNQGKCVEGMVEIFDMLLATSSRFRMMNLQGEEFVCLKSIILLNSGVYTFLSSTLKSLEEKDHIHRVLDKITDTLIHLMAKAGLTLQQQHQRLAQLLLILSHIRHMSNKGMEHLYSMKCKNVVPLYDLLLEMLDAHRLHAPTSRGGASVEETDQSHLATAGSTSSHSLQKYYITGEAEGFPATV
Sequence of Aryl hydrocarbon receptor (Homo sapiens) (P35869 whole entry, looked up): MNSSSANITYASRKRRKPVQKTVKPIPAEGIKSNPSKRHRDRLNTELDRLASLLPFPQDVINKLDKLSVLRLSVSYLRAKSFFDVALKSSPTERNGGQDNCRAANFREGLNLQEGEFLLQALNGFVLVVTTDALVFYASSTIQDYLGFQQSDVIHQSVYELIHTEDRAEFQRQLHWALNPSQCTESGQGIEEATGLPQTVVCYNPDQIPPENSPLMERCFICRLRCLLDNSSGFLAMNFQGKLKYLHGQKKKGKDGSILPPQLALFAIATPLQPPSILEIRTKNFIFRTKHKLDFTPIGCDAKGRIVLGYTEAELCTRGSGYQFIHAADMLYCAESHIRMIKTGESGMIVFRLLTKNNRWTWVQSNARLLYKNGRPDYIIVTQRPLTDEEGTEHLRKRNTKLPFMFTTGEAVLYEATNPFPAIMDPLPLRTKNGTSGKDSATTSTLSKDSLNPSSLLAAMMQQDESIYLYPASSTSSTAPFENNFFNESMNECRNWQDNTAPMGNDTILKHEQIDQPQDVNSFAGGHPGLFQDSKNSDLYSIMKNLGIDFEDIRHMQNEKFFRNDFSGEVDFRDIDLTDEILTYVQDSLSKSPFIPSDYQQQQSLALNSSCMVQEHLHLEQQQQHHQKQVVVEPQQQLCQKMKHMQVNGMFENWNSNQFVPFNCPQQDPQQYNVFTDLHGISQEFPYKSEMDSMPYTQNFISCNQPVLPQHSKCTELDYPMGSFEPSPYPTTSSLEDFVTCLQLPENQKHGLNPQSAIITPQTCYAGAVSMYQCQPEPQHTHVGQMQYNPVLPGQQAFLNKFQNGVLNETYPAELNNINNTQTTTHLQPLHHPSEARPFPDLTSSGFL
Sequence of Aromatase (Homo sapiens) (P11511 whole entry, looked up): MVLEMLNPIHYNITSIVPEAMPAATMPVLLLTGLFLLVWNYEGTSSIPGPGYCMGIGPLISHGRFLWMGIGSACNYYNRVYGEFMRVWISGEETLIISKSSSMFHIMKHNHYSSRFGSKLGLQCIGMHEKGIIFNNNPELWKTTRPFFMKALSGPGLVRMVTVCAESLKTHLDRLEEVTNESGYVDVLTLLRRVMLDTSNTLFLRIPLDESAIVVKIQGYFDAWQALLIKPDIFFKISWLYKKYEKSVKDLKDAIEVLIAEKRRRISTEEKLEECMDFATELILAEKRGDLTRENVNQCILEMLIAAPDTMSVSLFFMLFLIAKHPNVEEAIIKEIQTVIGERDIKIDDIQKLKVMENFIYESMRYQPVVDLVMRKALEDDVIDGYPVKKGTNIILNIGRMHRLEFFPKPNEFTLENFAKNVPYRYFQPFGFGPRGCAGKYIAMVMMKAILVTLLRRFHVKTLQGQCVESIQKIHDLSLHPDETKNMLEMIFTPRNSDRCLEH

| Compound | Potency [1] | Potency [2] | Potency [3] | Potency [4] | Potency [5] | Potency [6] | Potency [7] | Potency [8] | Potency [9] | Potency [10] | Potency [11] | Potency [12] | Potency [13] | max activation [14] | Potency [15] | Potency [16] | Potency [17] | Potency [18] |
| --- | --- | --- | --- | --- | --- | --- | --- | --- | --- | --- | --- | --- | --- | --- | --- | --- | --- | --- |
| CN1[C@@H]2CC[C@H]1CC(OC(c1ccccc1)c1ccccc1)C2 (stereo not given in full) | 16.8 µM (active) and 26.6 µM (active) | 13.3 µM (active) and 23.7 µM (active) and 11.9 µM (active) | inactive | inactive | inactive | inactive | inactive | inactive | inactive | inactive | inactive | inactive | inactive | -1.01% (inactive) and 0.643% (inactive) and -2.69% (inactive) | inactive and 14.1 µM (active) | inactive |  |  |
| CN(C)CC/C=C1/c2ccccc2CSc2ccccc21 | 4.52 µM (active) | 9.02 µM (active) | inactive | inactive | inactive | inactive | inactive | inactive | inactive | inactive | inactive | inactive |  | -3.65% (inactive) | inactive | inactive | inactive |  |
| NC[C@@H]1O[C@H](O[C@H]2[C@@H](O)[C@H](O[C@@H]3[C@@H](O)[C@H](N)C[C@H](N)[C@H]3O[C@H]3O[C@H](CN)[C@@H](O)[C@H](O)[C@H]3N)O[C@@H]2CO)[C@H](N)[C@@H](O)[C@@H]1O |  |  |  |  | inactive | inactive | inactive | inactive | inactive | inactive | inactive | inactive |  |  |  |  | inactive | inactive |
| N[C@@H](C(=O)N[C@@H]1C(=O)N2C(C(=O)O)=C(CSc3cn[nH]n3)CS[C@H]12)c1ccc(O)cc1 |  |  |  |  | inactive |  |  |  | inactive | inactive | inactive | inactive | inactive |  |  |  | inactive | inactive |
| COC(=O)CCC(=O)CN |  |  |  |  | inactive | inactive | inactive | inactive | inactive | inactive | inactive | inactive | inactive |  |  |  |  | inactive |
| O=C(O)c1c(Cl)c(Cl)c(Cl)c(Cl)c1-c1c2cc(I)c(=O)c(I)c-2oc2c(I)c(O)c(I)cc12 | 23.7 µM (active) | 23.7 µM (active) | inactive |  |  | inactive |  |  | 23.7 µM (active) | inactive | 23.7 µM (active) | 6.68 µM (active) | 23.7 µM (active) | -7.42% (inactive) |  | inactive |  |  |
| C=C1C(=C/C=C2\CCC[C@]3(C)[C@@H]([C@H](C)CCCC(C)(C)O)CC[C@@H]23)C[C@@H](O)C[C@@H]1O | 23.7 µM (active) | 13.3 µM (active) |  |  | 23.9 µM (active) | inactive |  | 29.8 µM (active) | 2.37 µM (active) | inactive | inactive |  | inactive | 0.618% (inactive) | inactive |  |  |  |
| COc1ccc(C(=O)Nc2ccccc2CCC2CCCCN2C)cc1 (stereo not given) |  |  |  | inactive |  | inactive |  | inactive | 2.98 µM (active) | inactive |  | inactive |  |  |  |  | inactive | inactive |
| Nc1c(Br)cc(Br)cc1CNC1CCC(O)CC1 (stereo not given) |  |  |  | inactive | inactive | inactive | inactive | inactive | inactive | inactive | inactive | inactive | inactive |  |  |  | inactive | inactive |
| Clc1ccc(COC(Cn2ccnc2)c2ccc(Cl)cc2Cl)c(Cl)c1 (stereo not given) |  |  |  | inactive | inactive | inactive | inactive | inactive | inactive |  | inactive |  |  |  |  |  | inactive | inactive |
| CCNC(=O)[C@@H]1CCCN1C(=O)[C@H](CCCN=C(N)N)NC(=O)[C@H](CC(C)C)NC(=O)[C@@H](Cc1c[nH]c2ccccc12)NC(=O)[C@H](Cc1ccc(O)cc1)NC(=O)[C@H](CO)NC(=O)[C@H](Cc1c[nH]c2ccccc12)NC(=O)[C@H](Cc1cnc[nH]1)NC(=O)[C@@H]1CCC(=O)N1 | 1.5 µM (active) | 1.33 µM (active) |  |  | 10.7 µM (active) |  |  |  | 10.6 µM (active) | 13.3 µM (active) | 29.8 µM (active) | inactive | 7.5 µM (active) | -27.8% (inactive) | inactive | inactive |  |  |
| CC(C)N1CCN(c2ccc(OC[C@H]3CO[C@](Cn4cncn4)(c4ccc(Cl)cc4Cl)O3)cc2)CC1 | 6.39 µM (active) | 4.52 µM (active) |  | inactive |  | inactive | inactive |  |  |  | inactive |  |  | -0.695% (inactive) | inactive | 5.62 µM (active) | inactive |  |
| CO[C@H]1C[C@H](O[C@H]2[C@H](C)[C@@H](O[C@@H]3O[C@H](C)C[C@H](N(C)C)[C@H]3OC(C)=O)[C@@H](C)C[C@]3(CO3)C(=O)[C@H](C)[C@@H](OC(C)=O)[C@@H](C)[C@@H](C)OC(=O)[C@@H]2C)O[C@@H](C)[C@@H]1OC(C)=O |  |  |  |  | inactive |  |  |  | inactive | inactive | inactive | inactive | inactive |  |  |  | inactive | inactive |
